# Bioassay records as filed in PubChem BioAssay.
# Compounds with a hit are over-represented: about 17% of the library has one in this group of screens.
# TDP1 cell CPT: qHTS for Inhibitors of human tyrosyl-DNA phosphodiesterase 1 (TDP1): qHTS in cells in presence of CPT; chicken DT40 Tdp1-/-;hTDP1 cells + 20 nM CPT, ATP luminescence, 48 h; Potency, µM (top dose mostly 46.2 µM), without a hit: top-dose activity change, negative = growth inhibition, most hits filed as inhibitors; hit rate 12% among 420,000; AID 686979, 2013; also: % is scaled to controls: 0 for no effect and ±100 for the full control effect; nearly all actives have a fitted effect of over 55% in size
#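 Chicken DT40 Tdp1-/- cells complemented with human TDP1, 400 cells/well, exposed to compounds plus 20 nM camptothecin for at least 48 h at 37 C; viability read as ATP content by CellTiter-Glo luminescence.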
# TDP1 cell noCPT: qHTS for Inhibitors of human tyrosyl-DNA phosphodiesterase 1 (TDP1): qHTS in cells in absence of CPT; hit rate 15% among 420,000; Potency, µM (series often up to 46.2 µM), for inactives: top-dose activity change, negative = growth inhibition, usual class: inhibitors; DT40 Tdp1-/- hTDP1 cells, no CPT, ATP luminescence, 48 h; also: % is scaled to controls: 0 for no effect and ±100 for the full control effect; nearly all actives have a fitted effect of over 55% in size
#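 A cellular qHTS used chicken DT40 cells lacking endogenous Tdp1 but carrying stably transfected human TDP1. Compounds were applied without camptothecin, and cell growth kinetics were judged by ATP-dependent luminescence after ≥48 hr.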
# TGFb inhibitor: qHTS for Inhibitors of TGF-b | HepG2 CAGA-GFP TGF-b/SMAD3 reporter, GFP fluorescence, 18 h; TGF-beta stimulated, 500 pg/mL final | Potency, µM (highest dose often 46.1 µM), for the others: top-dose activity, negative = inhibition, actives largely listed as inhibitors | hit rate 1.2% among 410,000 | AID 588855, 2011; also: % is scaled to controls: 0 for no effect and ±100 for the full control effect; nearly all actives have a fitted effect of over 65% in size
#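 Read-out: total well GFP (ex488/em500-530) summed from mean per-cell fluorescence. Cells: HEPG2 CAGA-GFP, 1% FBS DMEM, 18 h at 37 degrees C with 500 pg/mL final TGF-beta. Unstimulated wells served as the full-inhibition control; stimulated DMSO wells = 0%.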
# ATXN2 expr inh: Primary qHTS for Inhibitors of ATXN expression | Potency, µM (series often up to 57 µM), without a hit: top-dose activity change, negative = inhibition, actives largely listed as inhibitors | AID 1745845, 2022 | HEK-293 ATXN2-luciferase reporter, luminescence, 24 h | hit rate 0.72% among 360,000; also: % is scaled to controls: 0 for no effect and ±100 for the full control effect; nearly all actives have a fitted effect of over 55% in size
#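 qHTS (up to 57 uM final) was run with 24 h compound exposure of reporter cells at 37 °C. Each well was multiplexed: SteadyGlo luminescence measured ATXN2-luciferase expression after a fluorogenic Gly-Phe-AFC viability readout (25 uM final).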
# S2 tox: Viability Counterscreen for Primary qHTS for Inhibitors of ATXN expression. AID 651635, 2014. hit rate 0.49% among 400,000. S2 cells (HEK-293 line with an ATXN2-luciferase reporter) viability, CellTiter-Fluor protease fluorescence, 24 h. Potency, µM (highest dose often 56.7 µM), actives largely listed as cytotoxic; also: nearly all actives have a fitted effect of over 40% in size
# HepG2 tox: qHTS for Inhibitors of TGF-b: Cytotox Counterscreen; HepG2 CAGA-GFP viability, ATP luminescence, 18 h; Potency, µM (highest dose often 46.1 µM), for inactives: at the top dose activity change, negative = cytotoxicity, usual class: cytotoxic; hit rate 0.76% among 410,000; AID 588856, 2011
#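 CellTiter-Glo luminescence gave cytotoxicity after 18 hours at 37 degrees C. The cells were HepG2 CAGA-GFP in 1% FBS DMEM, stimulated with 500 pg/mL TGF-beta after compound addition. %Activity was normalised to no-cell wells (complete cell-killing) and DMSO (no toxicity), and curves were fitted and classified.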
# * marks the source's active call; other numbers are inactive results; i = inactive; u = inconclusive; x = not tested or not shown; [ ] = dose if it differs, or a comment. Calls follow the shape of the dose curve; as a rule, active = well fitted curve in the direction sought with a large enough effect; inconclusive = small, poorly fitted or top-dose-only effect, or another doubt; inactive = no such curve, though single readings can be large; an effect the other way counts as inactive or inconclusive. Potency is read from the fitted curve at half-maximal effect.
SMILES,TDP1 cell CPT,TDP1 cell noCPT,TGFb inhibitor,ATXN2 expr inh,S2 tox,HepG2 tox
CCn1nnc2cc(C(=O)Nc3cc(Cl)ccc3C)ccc21,-13.0%,u,8.5%,x,i,-1.6%
CCOC(=O)Cc1cn2c(=O)cc(CSCC(=O)Nc3ccc(C)c(C)c3)nc2s1,18.4µM*,u,-2.5%,82.4%,i,4.2%
CC1C(=O)N(Cc2ccc([N+](=O)[O-])cc2)c2ccccc2N1C(=O)C1CC1 (stereo not given),u,u,-13.4%,-8.6%,i,-14.6%
C=CCNc1nc2cc(-c3ccccc3C)sc2c(=O)n1C,14.6µM*,10.3µM*,4.4%,0.3%,u,-33.9%
C=CC(=O)NC(NC(=O)C=C)c1ccccc1F,1.7%,-9.5%,-11.8%,23.9%,i,-1.9%
Cc1ccccc1Nc1c(-c2cc(Br)ccc2F)nc2ccccn12,-24.8%,-26.6%,-6.8%,x,x,-35.2%
COc1ccccc1/C=C/C=N/N1CCN(Cc2ccc(Cl)cc2)CC1,u,u,-9.0%,-7.5%,i,-23.1%
O=c1c(-c2ccco2)[n+]([O-])c2ccccc2n1OCc1ccccc1,11.6µM*,11.6µM*,-2.2%,x,i,-2.5%
COc1ccc(CCC(=O)N2CCN(S(=O)(=O)c3cccs3)CC2)cc1,-0.4%,-21.7%,u,0.7%,u,-8.1%
O=C(OC(C(=O)NCC1CCCO1)c1ccc(F)cc1)c1cccs1 (stereo not given),-1.0%,1.0%,2.1%,5.1%,i,3.6%
Cc1cc(Nc2nc(N[C@@H](C)c3ccc(F)cc3)c(C#N)cc2F)n[nH]1,x,x,x,24.3µM*,x,x
COc1ccc(CCNC(=O)c2cc3ccc(Cl)cc3nc2N)cc1,u,5.8µM*,x,-14.6%,i,x
Cc1ccc(NN2C(=O)C=CC2=O)cc1,-0.1%,-10.9%,1.6%,-3.4%,i,-3.6%
NC(=S)NN=C1CCC(C2CCCCC2)CC1 (stereo not given),5.8µM*,3.66µM*,u,-33.8%,u,-38.4%
N#Cc1ccc(-c2c(-c3ccccc3)ncc3cc(F)ccc23)cc1,10.3µM*,16.4µM*,u,u,u,-16.0%
CCOc1ccc(CCNC(=O)CCn2ccc3cc(S(=O)(=O)N4CCCC4)ccc32)cc1,u,u,u,-25.3%,i,-4.7%
Cn1cnc2c(=O)oc3ccc(S(=O)(=O)N4CCN(c5cccc(C(F)(F)F)c5)CC4)cc3c21,-7.3%,2.5%,-14.6%,x,x,-4.9%
O=C(NCc1cccc(Cl)c1)c1c2c(nc3ccccc13)C(=O)N(C1CCCCC1)C2,14.6µM*,10.3µM*,20.0%,x,x,-3.7%
COc1cccc(Nc2ncc3nc(C)c(=O)n(CCc4ccccc4)c3n2)c1,-0.1%,-4.6%,x,x,x,x
Clc1ccc(-c2ccc(-c3nn4c(-c5ccco5)nnc4s3)o2)cc1,u,10.3µM*,9.7%,-23.2%,i,-37.1%
O=C(c1ccc2ccccc2c1)C1CCCN(S(=O)(=O)c2cccnc2)C1 (stereo not given),23.1µM*,20.6µM*,-17.0%,-28.0%,i,-27.6%
CCN(CC)C(=O)CSc1nc(N)c2c3c(sc2n1)CC(C)CC3 (stereo not given),u,20.6µM*,-25.4%,43.2%,u,-15.9%
CCC12CCCN3CCC4(C(=C(C(=O)OC)C1)Nc1ccccc14)C32 (stereo not given),16.4µM*,16.4µM*,-4.0%,-8.6%,i,-3.4%
COc1cccc(Cn2c(=O)cc(C)c3c(C)nn(C)c32)c1,u,u,1.0%,-23.5%,i,-16.7%
O=C(Nc1cccc(C(F)(F)F)c1)c1cccnc1,-24.2%,-15.4%,-18.6%,-12.0%,i,-1.3%
SMILES,TDP1 cell CPT,TDP1 cell noCPT,TGFb inhibitor,ATXN2 expr inh,S2 tox,HepG2 tox
COc1ccc(CCNC(=O)CCc2cn(Cc3ccccc3Cl)c3ccccc23)c(OC)c1,u,16.4µM*,u,x,x,-29.8%
Cc1ccccc1NS(=O)(=O)c1cccc2nsnc12,0.0%,-5.0%,u,-6.2%,i,2.3%
CCN(CC)C(=O)C1=C(C)N(Cc2ccc(C(C)(C)C)cc2)C(=O)C(CC(=O)NC2CCCCC2)C1 (stereo not given),14.6µM*,11.6µM*,-23.4%,-24.3%,u,-22.6%
CCOC(=O)C(CC)n1nnc2sc(-c3ccccc3)cc2c1=O (stereo not given),25.9µM*,14.6µM*,-0.6%,10.7%,i,7.7%
CCN(CC)CCNC(=O)c1ccc(Cl)c(S(=O)(=O)N2CCCCCC2)c1,u,u,-12.6%,-0.9%,i,-35.6%
C/C(=N\NC(=O)c1ccc(Cl)c(Cl)c1)c1ccccn1,0.411µM*,0.517µM*,u,u,u,-5.2%
Cc1cc(-c2ccccc2)nc(N/N=C/c2ccc([N+](=O)[O-])cc2)n1,u,u,21.8%,-29.1%,i,-2.1%
COCCNC(=S)N/N=C(\C)c1cccc(OC)c1,13.2%,11.4%,u,6.5%,i,-19.2%
O=C(O)c1cc(S(=O)(=O)N2CCOCC2)ccc1N1CCCCC1,7.3%,-22.3%,10.8%,6.1%,i,66.0%
O=S(=O)(c1ccccc1)c1nc(-c2ccccc2)oc1NCc1cccnc1,-16.8%,-24.2%,16.9%,0.9%,i,0.0%
COc1ccc(-c2noc(N3CCC(C(=O)Nc4ccc(F)cc4F)CC3)n2)cc1,u,-19.0%,0.6%,u,u,-13.5%
COc1ccc(OC)c(N(CC(=O)Nc2ccc3c(c2)OCO3)S(=O)(=O)c2ccccc2)c1,25.9µM*,u,-2.9%,-12.0%,i,-2.6%
COCCn1c(=NC(=O)C2COc3ccccc3O2)sc2cc(S(N)(=O)=O)ccc21 (stereo not given),u,u,u,-5.2%,i,1.6%
CC(C1CC1)N(Cc1ccccc1)C(=S)Nc1ccccc1 (stereo not given),14.6µM*,23.1µM*,-0.6%,-3.3%,i,-13.5%
